In the library only some 4.1% were active in any assay of this set; here they are far more common.
TRPM1 prom inh = inhibitors of MITF-driven TRPM1 promoter in melanoma cells; SK-MEL-5 TRPM1 promoter luciferase, 24 h; inhibition, % at 12.5 µM; 330,000 compounds, 0.83% hits;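 active means mean inhibition across replicates of 60% or more, whatever share of single replicates reaches that level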
Peg3 promoter = inhibitors of Peg3 promoter | HeLa PEG-Prom luciferase reporter, luminescence, overnight | inhibition, % at 20 µM | 360,000 compounds, 1.7% hits;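 active means inhibition of at least 50% at 20 µM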
TROY NFkB inh = inhibitors of TROY-dependent NF-kB signaling. inhibition, % at 10 µM. 360,000 compounds, 0.98% hits. AID 1347056. Q293 LMP1-TROYcd NF-kB luciferase reporter, 4 h;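 active means compounds whose plate-normalised and pattern-corrected inhibition of the luciferase reporter signal at the single screening dose is 50% or more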
Shn3 inh set2 = reduces Shn3 3'UTR luciferase signal in osteoblasts | Clone20 osteoblast Shn3 3'UTR firefly luciferase, 24 h | inhibition, % at 12.5 µM | 360,000 compounds, 0.52% hits | AID 588674;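 active means mean inhibition of at least 75% with every replicate also reaching 75%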
LMP1 NFkB inh = reduces LMP1-driven NF-kappaB luciferase signal; AID 504558; LMP1-induced NF-kappaB luciferase reporter cells, luminescence; 350,000 compounds, 0.69% hits; inhibition, % at 12.5 µM; in the data active means inhibition above about 41%
TWEAK Fn14 block = blocks TWEAK-Fn14 interaction in a reporter cell assay | inhibition, % at 10 µM | 360,000 compounds, 2% hits | TWEAK-stimulated Fn14 reporter cells, luciferase luminescence, 8 h | AID 1159606; in the data active means inhibition above about 50%
A number is an active result; . = inactive; / = not tested or not shown.

SMILES	TRPM1 prom inh	Peg3 promoter	TROY NFkB inh	Shn3 inh set2	LMP1 NFkB inh	TWEAK Fn14 block
Cc1ccc(CSC(Nc2ccc(F)cc2)=C(C#N)C#N)cc1	.	.	.	.	.	53
CCOC(=O)Cc1nnc2c(Nc3ccc(Cl)cc3)nc3nonc3n12	.	.	52	.	.	.
Nc1ccc(C=C2C=Cc3ccccc32)cc1	.	.	.	.	.	.
COCCN(C(=O)CCC(=O)Nc1cc(C)on1)C(C(=O)NC(C)(C)C)c1cccc(OC)c1OC (stereo not drawn)	.	.	.	.	.	.
COn1c2c(c3c4no[n+]([O-])c4ccc31)CCCC2	.	.	.	.	.	.
O=C(CNS(=O)(=O)c1ccc(Br)s1)N1CCN(c2ccc(F)cc2)CC1	.	.	.	.	.	.
Nc1cccc(-c2nc3cc(S(=O)(=O)c4ccc5oc(-c6cccc(N)c6)nc5c4)ccc3o2)c1	.	73	.	.	.	.
CCOc1ccc(-c2cc(C(=O)Nc3ccc(C)c(NS(C)(=O)=O)c3)[nH]n2)c(C)c1	/	.	.	.	/	52
COc1ccc(-c2nc(-c3ccc(NC(=O)c4ccc(Br)o4)cc3)no2)cc1OC	.	54	.	.	.	.
O=C(CCCc1ccccc1)Nc1cccc(C(=O)O)c1	70	.	.	.	46	.
CCn1c2ccccc2c2cc(NC(=O)c3coc(=O)c(Br)c3)ccc21	/	.	.	.	/	74
COc1ccc(NC(=S)N(CCCN2CCC(C)CC2)Cc2cccs2)cc1Cl	.	.	.	.	.	.
Cc1cccc(NS(=O)(=O)c2ccc3[nH]c(=O)cc(C(=O)OC(C)C(=O)Nc4ccc([N+](=O)[O-])cc4)c3c2)c1 (stereo not drawn)	.	.	51	.	.	.
COc1cccc(-c2cc3nc(-c4ccccc4)cc(N4CCN(C(=O)c5ccoc5)CC4)n3n2)c1	/	72	.	.	.	.
O=C(NCc1cccs1)c1cc(S(=O)(=O)N2CCOCC2)ccc1N1CCCC1	.	.	.	.	.	.
Cc1ccc(-n2c3nc(=O)[nH]c(=O)c-3cc3cc([N+](=O)[O-])ccc32)cc1C	.	74	.	.	.	.
COc1ccc(C(c2c(C)n(C)n(-c3ccccc3)c2=O)c2c(C)n(C)n(-c3ccccc3)c2=O)c(OC)c1OC	.	.	.	.	80	.
O=C(/C=C/c1ccc(Br)cc1)c1ccc(NC2=NCCCS2)cc1	.	108	.	.	.	59
COc1ccc(/C=N/Nc2nc(-c3cccnc3)nc3ccccc23)cc1OC	.	.	.	.	.	.
CC(OC(=O)c1cc(Br)ccc1O)C(=O)Nc1ccc(S(=O)(=O)N2CCCC2)cc1 (stereo not drawn)	.	.	60	.	.	60
CCC/C(C)=N/NC(=O)c1ccccc1O	.	.	.	.	.	.
COc1ccccc1CNc1nc2cc(-c3ccsc3)sc2c(=O)n1C	/	.	.	.	/	.
COC(C(=O)NC1CCCCCCC1)c1ccccc1 (stereo not drawn)	.	.	.	.	.	.
COc1ccc(CNC(=O)COc2ccc(Br)c(C)c2)cc1	.	.	.	.	.	.
CC(=O)NCN1CCN(CNC(C)=O)CC1	.	.	.	.	.	74
SMILES	TRPM1 prom inh	Peg3 promoter	TROY NFkB inh	Shn3 inh set2	LMP1 NFkB inh	TWEAK Fn14 block
COc1ccc(CNc2ncnc3c2[nH]c2cc(OC)c(OC)cc23)cc1	.	.	.	.	.	.
CCS(=O)(=O)c1ncc(Cl)c(C(=O)Nc2ccc(S(=O)(=O)N3CCCC(C)C3)cc2)n1 (stereo not drawn)	104.0	105.1	84.6	97.5	.	95.8
COc1ccc2cc3cc(C(=O)NCc4ccc5c(c4)OCO5)oc3nc2c1	.	.	.	.	.	.
CCc1ccc(OCC(=O)NC(NC(=S)Nc2ccccc2C)C(Cl)(Cl)Cl)cc1 (stereo not drawn)	.	61	51	.	.	.
Cc1cc(=O)[nH]c(N/N=C/c2ccc(C)o2)n1	.	.	.	.	48	.
O=C(O)[C@@H]1Cc2ccccc2N1	.	.	.	.	.	.
COc1ccc(C)cc1S(=O)(=O)NC(C)c1cnn(-c2ccccn2)c1C (stereo not drawn)	.	.	.	.	.	.
